# Assay results from PubChem BioAssay (Tox21).
# “And” between values parts separate entries of the source, which are not always exact repeats. Equal values may be shown once. Results filed as inconclusive are left out. Unmarked numbers belong to inactive results. The source made the active and inactive calls. Calls come from the whole dose curve; as a rule, active = well fitted cell-killing curve with a large enough effect in the repeat runs; inconclusive = weak or mixed curves, or effect the other way; inactive = flat fitted curve, though single readings scatter.
# Assay: cAMP Responsive Elements (CRE) small molecule antagonists, cell-based qHTS assay: qHTS cell viability counter screen (AID 2060913); note: nearly all actives have a fitted effect of over 40% in size
# Conditions: CRE-bla HEK293T viability, CellTiter-Glo luminescence, 5 h; series mostly up to 92.4 µM; viability change, negative = cytotoxic: at the top concentration
# Summary of the method: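 CRE-bla HEK293T cells (2,000/well, 18 h) given compound plus NKH477 0.25 uM final for 3 h at 37C; viability counter-screen by CellTiter-Glo luminescence in same wells after 30 min.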
# % is set by controls: 0 for no effect and ±100 for the full control effect; potency is the fitted concentration of half-maximal effect.
SMILES,"viability change, negative = cytotoxic",Potency
Cc1onc(-c2ccccc2)c1-c1ccc(S(N)(=O)=O)cc1,2.62% [at 42.5 µM],–
CCc1c(C(=O)NN2CCCCC2)nn(-c2ccc(Cl)cc2Cl)c1-c1ccc(Br)cc1,-8.22%,–
CCCCCCn1c(=O)c2c(ncn2C)n(C)c1=O,-0.855% [at 42.5 µM],–
CCOc1ccc2c(c1)C(C)=CC(C)(C)N2,–,inactive
CCOC(=O)CC(C)C,3.74%,–
COc1ccc(OC)cc1,–,inactive
Cc1c(C)c2c(c(C)c1OC(=O)CCC(=O)O)CC[C@@](C)(CCC[C@H](C)CCC[C@H](C)CCCC(C)C)O2,-1.07%,–
CC[C@H]1O[C@]2(CC[C@@H]1C)C[C@@H]1C[C@@H](C/C=C(\C)C[C@@H](C)/C=C/C=C3\CO[C@@H]4[C@H](O)C(C)=C[C@@H](C(=O)O1)[C@]34O)O2,–,30.4 µM (active)
CC(=O)Nc1cccc(C)c1,-5.44%,–
CN1CCN(CCC(=O)N2c3ccccc3Sc3ccc(C(F)(F)F)cc32)CC1,-12.1% [at 42.5 µM],–
CN(C)CCCOc1nn(Cc2ccccc2)c2ccccc12,-1.48% [at 42.5 µM],–
CCC(=O)OCCc1ccccc1,-6.32%,–
CC(C)C(=O)OCCc1ccccc1,6.7%,–
CCC1CCCCC1,10.3%,–
COc1cccc2c1C(=O)c1c(O)c3c(c(O)c1C2=O)C[C@@](O)(C(=O)CO)C[C@@H]3O[C@H]1C[C@H](N)[C@H](O[C@@H]2CCCCO2)[C@H](C)O1,11.5% [at 42.5 µM],–
COCCOCC(OC)OC,4.36% [at 42.5 µM],–
COc1ccc(Nc2ccc(OC)cc2)cc1,-13%,–
O=C(Nc1ccc([N+](=O)[O-])cc1Cl)c1cc(Cl)ccc1O,-20.4%,–
Cc1ccc2ccc3cccc4ccc1c2c34,-24.3%,–
Nc1ncnc2c1ncn2[C@H]1CC[C@@H](CO)O1,15.1%,–

SMILES,"viability change, negative = cytotoxic",Potency
CC(=O)OCCC(C)C,–,inactive
CCCCC(CC)CNC(=O)CC(C)OC(=O)CCC(=O)O (centres undefined),-0.653% [at 42.5 µM],–
CCCCCCCCCCCCCCC(=O)O,0.0737%,–
CCCC(CCC)(C(=O)OCC)C(=O)OCC,6.89% [at 42.5 µM],–
CC/C=C\CCOC(=O)c1ccccc1,-0.512%,–
Cc1cc(Cc2cc(C)cc(C(C)(C)C)c2O)c(O)c(C(C)(C)C)c1,–,54.8 µM (active) and 40.3 µM (active)
CN(C/C=C/c1ccccc1)Cc1cccc2ccccc12,–,29.8 µM (active)
Cc1ccc(S(=O)(=O)NC(=O)NC2CCCCC2)cc1,6.22% [at 42.5 µM],–
C[N+]1(CC2COC(c3ccccc3)(c3ccccc3)O2)CCCCC1 (centres undefined),0.835% [at 18.9 µM],–
CCOCCOCCOC(C)=O,-9.1%,–
NS(=O)(=O)c1ccc(NC(=O)CCC(=O)O)cc1,-2.03% [at 42.5 µM],–
Cc1occc1SSc1ccoc1C,8.26%,–
Cc1ccccc1OCC(=O)O,7.55%,–
CC(=O)Nc1ccc(S(=O)(=O)Nc2ccc([N+](=O)[O-])cc2)cc1,3.57% [at 42.5 µM],–
CC(=O)Oc1cccc(O)c1,6.14% [at 42.5 µM],–
CCC(C)O (centres undefined),0.28%,–
COc1ccc(Cl)cc1C,4.85%,–
CCc1cc(S(=O)(=O)O)c2cc(C(C)C)cccc1-2,14.1% [at 42.5 µM],–
CCCCCCCCCCCCCCCCCCOCCO,-9.04% [at 18.9 µM],–
